Key:
[1] = target: T1, Protein kinase C zeta type (Homo sapiens) (UniProt Q05513); conditions: at 1 µM
T1 sequence (whole entry): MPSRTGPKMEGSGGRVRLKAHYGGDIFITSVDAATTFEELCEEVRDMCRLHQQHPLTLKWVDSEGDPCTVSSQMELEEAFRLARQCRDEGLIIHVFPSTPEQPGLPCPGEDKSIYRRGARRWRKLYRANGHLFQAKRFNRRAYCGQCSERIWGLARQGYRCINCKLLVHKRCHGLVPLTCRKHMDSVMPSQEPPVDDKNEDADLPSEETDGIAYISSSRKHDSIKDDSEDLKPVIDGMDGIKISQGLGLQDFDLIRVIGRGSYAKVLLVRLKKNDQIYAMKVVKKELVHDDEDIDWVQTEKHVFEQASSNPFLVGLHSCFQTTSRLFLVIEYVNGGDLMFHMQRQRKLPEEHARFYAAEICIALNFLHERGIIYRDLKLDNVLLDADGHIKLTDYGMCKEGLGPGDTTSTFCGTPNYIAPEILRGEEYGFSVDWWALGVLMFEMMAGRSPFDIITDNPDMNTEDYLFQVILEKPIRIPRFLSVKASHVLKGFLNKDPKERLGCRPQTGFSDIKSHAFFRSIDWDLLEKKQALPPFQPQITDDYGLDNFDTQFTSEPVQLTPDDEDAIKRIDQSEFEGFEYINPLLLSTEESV

[2] = target: T2, Mitogen-activated protein kinase kinase kinase 5 (Homo sapiens) (UniProt Q99683); conditions: at 10 µM
T2 sequence (whole entry): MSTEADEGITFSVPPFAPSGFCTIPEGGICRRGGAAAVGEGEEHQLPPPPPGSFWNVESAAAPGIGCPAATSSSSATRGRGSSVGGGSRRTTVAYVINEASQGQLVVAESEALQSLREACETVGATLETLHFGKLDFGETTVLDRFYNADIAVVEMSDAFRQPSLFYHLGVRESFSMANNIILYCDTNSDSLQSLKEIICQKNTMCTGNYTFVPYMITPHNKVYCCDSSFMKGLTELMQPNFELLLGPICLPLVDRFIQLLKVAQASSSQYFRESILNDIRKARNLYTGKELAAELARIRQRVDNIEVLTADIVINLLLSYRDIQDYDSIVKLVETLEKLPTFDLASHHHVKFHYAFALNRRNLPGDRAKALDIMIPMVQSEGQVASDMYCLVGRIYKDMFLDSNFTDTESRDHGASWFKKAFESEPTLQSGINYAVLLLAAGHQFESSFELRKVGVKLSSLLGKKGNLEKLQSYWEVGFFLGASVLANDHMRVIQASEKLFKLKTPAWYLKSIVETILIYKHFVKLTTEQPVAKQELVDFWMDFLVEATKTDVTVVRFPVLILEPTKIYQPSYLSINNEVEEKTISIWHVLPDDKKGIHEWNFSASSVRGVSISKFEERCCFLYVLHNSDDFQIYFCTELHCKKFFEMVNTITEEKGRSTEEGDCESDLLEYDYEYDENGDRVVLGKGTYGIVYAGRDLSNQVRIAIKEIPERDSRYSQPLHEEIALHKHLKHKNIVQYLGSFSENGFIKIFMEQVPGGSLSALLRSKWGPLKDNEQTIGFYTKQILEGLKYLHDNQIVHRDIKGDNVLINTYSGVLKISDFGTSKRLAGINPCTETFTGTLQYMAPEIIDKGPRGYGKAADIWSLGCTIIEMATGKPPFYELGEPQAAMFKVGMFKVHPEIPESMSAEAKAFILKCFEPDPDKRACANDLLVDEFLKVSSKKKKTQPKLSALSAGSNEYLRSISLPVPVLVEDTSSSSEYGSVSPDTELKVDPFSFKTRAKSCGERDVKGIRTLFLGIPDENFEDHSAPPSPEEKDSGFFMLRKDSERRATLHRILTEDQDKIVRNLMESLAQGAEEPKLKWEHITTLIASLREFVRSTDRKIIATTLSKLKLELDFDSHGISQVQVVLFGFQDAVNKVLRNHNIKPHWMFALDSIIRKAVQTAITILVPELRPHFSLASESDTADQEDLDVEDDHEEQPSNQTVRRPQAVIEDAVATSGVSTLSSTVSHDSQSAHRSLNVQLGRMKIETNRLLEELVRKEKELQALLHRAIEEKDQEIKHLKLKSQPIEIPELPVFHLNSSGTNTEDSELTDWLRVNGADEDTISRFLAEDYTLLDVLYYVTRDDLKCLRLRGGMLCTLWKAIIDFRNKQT

[3] = target: Tyrosine-protein kinase ABL1 (Homo sapiens) (UniProt P00519); conditions: at 1 µM
[4] = target: Tyrosine-protein kinase ABL1 (Homo sapiens) (UniProt P00519); conditions: at 10 µM
[5] = target: Tyrosine-protein kinase ABL2 (Homo sapiens) (UniProt P42684); conditions: at 1 µM
[6] = target: Tyrosine-protein kinase ABL2 (Homo sapiens) (UniProt P42684); conditions: at 10 µM
[7] = target: T3, Aurora kinase A (Homo sapiens) (UniProt O14965); conditions: at 1 µM
T3 sequence (whole entry): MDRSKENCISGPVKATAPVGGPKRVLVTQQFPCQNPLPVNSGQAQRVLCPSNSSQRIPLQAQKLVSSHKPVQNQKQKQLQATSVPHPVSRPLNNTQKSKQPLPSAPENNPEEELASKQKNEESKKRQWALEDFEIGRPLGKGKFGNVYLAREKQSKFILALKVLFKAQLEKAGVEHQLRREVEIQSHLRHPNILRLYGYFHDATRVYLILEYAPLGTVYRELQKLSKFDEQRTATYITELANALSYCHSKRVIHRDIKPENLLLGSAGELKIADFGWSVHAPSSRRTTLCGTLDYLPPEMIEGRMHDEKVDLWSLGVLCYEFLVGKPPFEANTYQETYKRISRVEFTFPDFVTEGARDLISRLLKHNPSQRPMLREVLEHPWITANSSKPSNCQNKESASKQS

[8] = target: T3, Aurora kinase A (Homo sapiens); conditions: at 10 µM
[9] = target: Aurora kinase B (Homo sapiens) (UniProt Q96GD4); conditions: at 1 µM
[10] = target: Aurora kinase B (Homo sapiens) (UniProt Q96GD4); conditions: at 10 µM

Chain of Tyrosine-protein kinase ABL2 (Homo sapiens) (P42684 whole entry): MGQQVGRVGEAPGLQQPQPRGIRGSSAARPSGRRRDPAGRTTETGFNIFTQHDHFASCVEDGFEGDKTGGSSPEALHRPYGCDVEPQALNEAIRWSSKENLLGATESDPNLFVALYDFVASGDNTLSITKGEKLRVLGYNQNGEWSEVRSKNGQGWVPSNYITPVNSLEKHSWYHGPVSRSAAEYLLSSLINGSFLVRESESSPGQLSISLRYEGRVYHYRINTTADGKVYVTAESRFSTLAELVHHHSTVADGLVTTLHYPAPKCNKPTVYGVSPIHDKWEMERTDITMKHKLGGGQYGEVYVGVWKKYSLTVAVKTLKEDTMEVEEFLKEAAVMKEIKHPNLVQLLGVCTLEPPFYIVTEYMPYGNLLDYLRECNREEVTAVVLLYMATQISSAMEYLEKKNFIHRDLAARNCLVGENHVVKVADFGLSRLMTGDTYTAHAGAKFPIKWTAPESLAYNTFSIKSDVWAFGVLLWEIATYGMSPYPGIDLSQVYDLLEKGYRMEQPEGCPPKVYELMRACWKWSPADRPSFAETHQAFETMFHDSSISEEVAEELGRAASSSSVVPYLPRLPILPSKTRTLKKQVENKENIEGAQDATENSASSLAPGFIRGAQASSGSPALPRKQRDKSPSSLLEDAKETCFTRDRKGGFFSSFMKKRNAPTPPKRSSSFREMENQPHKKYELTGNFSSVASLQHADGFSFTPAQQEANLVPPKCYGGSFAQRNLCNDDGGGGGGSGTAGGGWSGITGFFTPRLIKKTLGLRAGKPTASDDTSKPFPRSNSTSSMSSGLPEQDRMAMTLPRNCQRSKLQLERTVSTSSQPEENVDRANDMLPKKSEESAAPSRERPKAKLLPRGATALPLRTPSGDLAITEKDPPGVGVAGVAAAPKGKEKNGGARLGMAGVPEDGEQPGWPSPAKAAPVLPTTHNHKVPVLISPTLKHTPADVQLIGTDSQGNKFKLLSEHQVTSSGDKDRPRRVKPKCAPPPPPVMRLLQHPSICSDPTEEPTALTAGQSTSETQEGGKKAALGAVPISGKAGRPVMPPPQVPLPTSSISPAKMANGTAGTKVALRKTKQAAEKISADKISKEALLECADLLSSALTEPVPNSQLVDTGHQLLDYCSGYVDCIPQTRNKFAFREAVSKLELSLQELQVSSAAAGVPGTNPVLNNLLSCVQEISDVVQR
Chain of Tyrosine-protein kinase ABL1 (Homo sapiens) (P00519 whole entry): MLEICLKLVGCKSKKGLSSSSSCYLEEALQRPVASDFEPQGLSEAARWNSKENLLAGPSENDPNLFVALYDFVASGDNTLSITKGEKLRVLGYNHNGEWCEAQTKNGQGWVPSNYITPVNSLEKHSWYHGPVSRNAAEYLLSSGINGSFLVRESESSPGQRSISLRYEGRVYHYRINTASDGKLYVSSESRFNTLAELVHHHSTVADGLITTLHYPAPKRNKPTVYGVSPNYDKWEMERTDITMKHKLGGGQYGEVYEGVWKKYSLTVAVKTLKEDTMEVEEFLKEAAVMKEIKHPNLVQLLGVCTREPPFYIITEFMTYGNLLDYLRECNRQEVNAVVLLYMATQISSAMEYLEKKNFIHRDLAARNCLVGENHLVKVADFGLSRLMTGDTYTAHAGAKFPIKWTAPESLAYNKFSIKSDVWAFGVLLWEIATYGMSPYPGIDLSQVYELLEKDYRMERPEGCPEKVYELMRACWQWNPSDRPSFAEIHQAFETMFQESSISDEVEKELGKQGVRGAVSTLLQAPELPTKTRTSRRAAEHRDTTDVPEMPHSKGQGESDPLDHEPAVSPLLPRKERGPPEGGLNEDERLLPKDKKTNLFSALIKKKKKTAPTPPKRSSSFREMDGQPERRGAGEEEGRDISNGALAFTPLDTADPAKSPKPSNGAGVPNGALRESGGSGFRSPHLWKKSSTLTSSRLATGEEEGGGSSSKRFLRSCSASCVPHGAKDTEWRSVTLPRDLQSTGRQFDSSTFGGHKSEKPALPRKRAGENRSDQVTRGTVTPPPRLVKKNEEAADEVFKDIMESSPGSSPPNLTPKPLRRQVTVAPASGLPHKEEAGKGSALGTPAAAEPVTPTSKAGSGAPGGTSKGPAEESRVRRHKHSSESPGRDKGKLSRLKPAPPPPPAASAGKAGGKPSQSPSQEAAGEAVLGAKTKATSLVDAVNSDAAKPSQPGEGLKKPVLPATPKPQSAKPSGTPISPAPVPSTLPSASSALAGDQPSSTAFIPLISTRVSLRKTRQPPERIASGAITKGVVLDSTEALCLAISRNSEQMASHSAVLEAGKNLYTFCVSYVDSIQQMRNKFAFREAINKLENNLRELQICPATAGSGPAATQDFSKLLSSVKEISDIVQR
Chain of Aurora kinase B (Homo sapiens) (Q96GD4 whole entry): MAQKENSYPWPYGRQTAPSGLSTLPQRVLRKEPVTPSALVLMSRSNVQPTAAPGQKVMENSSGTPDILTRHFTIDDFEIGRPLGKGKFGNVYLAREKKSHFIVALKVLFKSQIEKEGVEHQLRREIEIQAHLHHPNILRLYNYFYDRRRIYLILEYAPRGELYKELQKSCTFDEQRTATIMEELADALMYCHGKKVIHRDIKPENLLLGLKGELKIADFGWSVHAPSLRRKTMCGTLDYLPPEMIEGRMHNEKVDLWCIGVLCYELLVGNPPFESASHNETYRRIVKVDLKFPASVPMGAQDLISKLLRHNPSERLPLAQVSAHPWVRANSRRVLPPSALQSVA

| SMILES | residual activity [1] | residual activity [2] [%] | residual activity [3] [%] | residual activity [4] [%] | residual activity [5] [%] | residual activity [6] [%] | residual activity [7] [%] | residual activity [8] [%] | residual activity [9] [%] | residual activity [10] [%] |
| --- | --- | --- | --- | --- | --- | --- | --- | --- | --- | --- |
| COc1cc2ncnc(Nc3ccc(O)c(Br)c3)c2cc1OC | 96% (inactive) | 82 | 64 | 13 | 76 | 22 | 49 | 26 | 43 | 2 |
| Cc1ccc(S(=O)(=O)/C=C/C#N)cc1 | 102% (inactive) | 115 | 104 | 97 | 91 | 97 | 118 | 103 | 105 | 88 |
| COc1ccc(S(=O)(=O)N(CCO)c2ccccc2CN(C)C/C=C/c2ccc(Cl)cc2)cc1 | 111% (inactive) | 90 | 92 | 118 | 116 | 87 | 122 | 127 | 90 | 95 |
| Ic1cccc(CSc2nnc(-c3ccncc3)o2)c1 | 101% (inactive) | 86 | 87 | 70 | 112 | 71 | 83 | 80 | 77 | 42 |
| CC(=O)O/N=C1\C(=C2\C(=O)Nc3cc(Br)ccc32)Nc2ccccc21 | 108% (inactive) | 94 | 60 | 7 | 31 | 4 | 41 | 17 | 19 | 6 |
| Cn1cc(/C=C2\C(=O)Nc3ccc(S(N)(=O)=O)cc32)c2ccccc21 | 101% (inactive) | 7 | 57 | 22 | 57 | 31 | -4 | 4 | 3 | 0 |
| Cc1nc(-c2ccccc2)c(-c2ccncc2)o1 | 113% (inactive) | 85 | 26 | 33 | 62 | 45 | 122 | 86 | 44 | 25 |
| CN(C)c1ccc(/C=C2\C(=O)Nc3ccccc32)cc1 | 118% (inactive) | 99 | 100 | 87 | 103 | 89 | 56 | 26 | 13 | 4 |
| COc1cc2ncnc(Nc3ccc(Oc4ccccc4)cc3)c2cc1OC | 108% (inactive) | 73 | 61 | 75 | 82 | 93 | 52 | 30 | 28 | 9 |
| c1ccc2c(-c3ccncc3)c[nH]c2c1 | 94% (inactive) | 77 | 98 | 100 | 110 | 72 | 99 | 76 | 92 | 70 |
| N#C/C(=C(\N)Sc1ccc(N)cc1)c1ccccc1C(F)(F)F | 105% (inactive) | 103 | 94 | 87 | 88 | 82 | 75 | 70 | 26 | 15 |
| O=C(O)c1ccc2c3c1cccc3c(=O)n1c3ccccc3nc21 | 112% (inactive) | 72 | 101 | 80 | 91 | 74 | 72 | 16 | 64 | 18 |
| O=[N+]([O-])c1ccc(-c2nc(-c3ccc(F)cc3)c(-c3ccncc3)[nH]2)cc1 | 113% (inactive) | 100 | 95 | 95 | 82 | 46 | 103 | 109 | 114 | 90 |
| CCOc1cc2ncnc(Nc3cccc(Br)c3)c2cc1OCC | 104% (inactive) | 115 | 48 | 5 | 36 | 4 | 55 | 46 | 56 | 7 |
| Cn1nc2c3c(cccc31)C(=O)c1ccccc1-2 | 102% (inactive) | 29 | 101 | 70 | 102 | 86 | 79 | 74 | 75 | 6 |
| N#Cc1cnc2cnc(NCc3cccnc3)cc2c1Nc1ccc(F)c(Cl)c1 | 103% (inactive) | 65 | 98 | 84 | 82 | 55 | 31 | 24 | 3 | 1 |
| CC(C)n1cnc2c(NCc3ccccc3)nc(NCCCO)nc21 | 98% (inactive) | 102 | 96 | 81 | 93 | 89 | 109 | 114 | 99 | 85 |
| CN(C)CCCn1cc(C2=C(c3c[nH]c4ccccc34)C(=O)NC2=O)c2ccccc21 | 72% (inactive) | 108 | 108 | 108 | 90 | 76 | 100 | 80 | 31 | 7 |

From ChEMBL document CHEMBL2218924, “A broad activity screen in support of a chemogenomic map for kinase signalling research and drug discovery” (Biochem J, 2013)
